# Activity calls are given as the source filed them. How the source made its calls: active means hit-call score of the fitted dose curve at least 0.9, where 1 is the maximum; inactive means score below 0.9.
# Test: ATG_PPRE_CIS: Attagene CIS-FACTORIAL HepG2 Assay for human Peroxisome Proliferator-activated Response Element (PPRE) (AID 2282958)
# Conditions: HepG2 PPRE cis-element reporter, Attagene transcription factor profiling; actives raise or lower the signal
# Experimental: ATG_CIS is a cell-based, multiplexed-readout assay that uses HepG2, a human liver cell line, with measurements taken at 24 hours after chemical dosing in a 24-well plate.ATG_PPRE_CIS is one of 52 assay component(s) measured or calculated from the ATG_CIS assay. It is designed to make measurements of mRNA induction, a form of inducible reporter, as detected with fluorescence intensity signals by Reverse transcription polymerase chain reaction (RT-PCR) and Capillary electrophoresis technology.Data from the assay component ATG_PPRE_CIS was analyzed into 1 assay endpoint. This assay endpoint, ATG_PPRE_CIS, was analyzed with bidirectional fitting relative to DMSO as the negative control and baseline of activity. Using a type of inducible reporter, measures of mRNA for gain or loss-of-signal activity can be used to understand the reporter gene at the transcription factor-level as they relate to the gene PPARA and PPARD and PPARG. Furthermore, this assay endpoint can be referred to as a primary readout, because this assay has produced multiple assay endpoints where this one serves a reporter gene function. To generalize the intended target to other relatable targets, this assay endpoint is annotated to the nuclear receptor intended target family, where the subfamily is non-steroidal.
# Human liver HepG2 cells are transiently transfected with multiple reporter transcription units (MRTUs) in 6-well plates using FuGene 6 reagent (Roche; 3 ml FuGene/1 mg DNA). The MRTU constructs are regulated by a cis-regulating element (promoter). […] A major difference between the CIS and TRANS system is that in CIS activities of endogenous TFs are measured, whereas the TRANS assay evaluates changes in activities of exogenous, chimeric NR-Gal4 proteins. […] At the end of 24 hour incubation, total RNA was isolated using TriZol reagent (Invitrogen). The isolated RNA is then reverse-transcribed using oligo(dT) primer and Mo-MLV reverse transcriptase (Invitrogen) with DNAse I (Ambion) treatment for 30 min. The one-tenth of the produced cDNA was amplified by PCR using Taq DNA polymerase (Invitrogen) and two reporter sequence-specific primers. The PCR products were fluorescently labeled by primer extension with 6-arboxyfluorescein (6-FAM) 5'-labeled reporter sequence-specific primer (2 min at 95 C, 20 s at 68 C and 10 min at 72 C) and these products were digested with 5U of HpaI (New England Biolabs) for 2h at 37 C. The fragments were purified using Qiaquick PCR columns (Qiagen), analyzed on an ABI 3130xL genetic analyzer (Applied Biosystems) with peak positions identified by using a set of X-rhodamine (ROX)-labeled MapMarker1000 molecular weight standards (BioVentures). The raw capillary electrophoresis data was processed using Attagraph software (Attagene).
Structure (SMILES),AC50,outcome
CCOc1ccc2c(c1)C(C)=CC(C)(C)N2,78.8 µM (active),
NCC1(Cc2noc(=O)[nH]2)CCCCC1,,inactive
CCCc1cc(=O)[nH]c(=S)[nH]1,,inactive
Cc1ccc(Cl)cc1,,inactive
CC(=O)C(C)=CC1C(C)=CCCC1(C)C (stereo not given),,inactive
Cc1nc(-c2ccc3c(c2)CCN(CCC2CCC(NC(=O)/C=C/c4ccc(F)cc4)CC2)CC3)no1 (stereo not given),,inactive
O=c1[nH]cc(F)c(=O)[nH]1,,inactive
COc1cc(C=O)ccc1O,,inactive
COc1cc(S(=O)(=O)O)c(C)cc1N=Nc1c(O)ccc2cc(S(=O)(=O)O)ccc12,,inactive
COC(=O)c1ccc(O)cc1,,inactive
CCCCC(CC)COC(=O)CC(C(=O)OCC(CC)CCCC)S(=O)(=O)O (stereo not given),,inactive
Cc1ccc(C)c(O)c1C,,inactive
CCCCCCCCCCCC(=O)OC,,inactive
Cc1c(C(=O)O)c(O)cc2c1C(=O)c1c(O)c([C@@H]3O[C@H](CO)[C@@H](O)[C@H](O)[C@H]3O)c(O)c(O)c1C2=O,,inactive
COc1cc(-c2nc(NC(=O)c3cc4cc(C)cc(C)c4n3CC(=O)O)sc2CCC2CCCCC2)c(OC)cc1Cl,,inactive
COc1cc(/C=C/C(=O)CC(=O)/C=C/c2ccc(O)c(OC)c2)ccc1O,,inactive
CCOC(=O)C(C)(C)Oc1ccc(Cl)cc1,,inactive
CCCCCCCCCCCCCCCC,,inactive
Cc1ccc(C)c(C)c1,,inactive
Cc1cc(=O)[nH]c(=S)[nH]1,,inactive

Structure (SMILES),AC50,outcome
COc1ccc2c(c1)c(CC(=O)O)c(C)n2C(=O)c1ccc(Cl)cc1,12.5 µM (active),
CNC(=O)[C@H]1O[C@@H](n2cnc3c(NCc4cc(Cl)ccc4OCc4cc(C)no4)ncnc32)[C@H](O)[C@@H]1N,,inactive
COCCOCCOC,,inactive
Cc1oc(-c2ccccc2)nc1CCOc1cccc2c1ccn2CCC(=O)O,0.0633 µM (active),
CC(=O)OCCOCCOCCOC(C)=O,,inactive
NC(=O)Cn1c(=O)cc(CCN2CCN(c3nccc4sccc34)CC2)c2ccc(F)cc21,,inactive
Cc1cccc(C)c1O,,inactive
C1CCC(SSC2CCCCC2)CC1,,inactive
CC1=C(/C=C/C(C)=C/C=C/C(C)=C/CO)C(C)(C)CCC1,47.6 µM (active),
CC=Cc1ccc(O)c(OC)c1,,inactive
CN[C@H]1CC[C@@H](c2ccc(Cl)c(Cl)c2)c2ccc(S(N)(=O)=O)cc21,,inactive
c1cc(-c2ccncc2)ccn1,,inactive
Cc1ccc(N(C)C)cc1,,inactive
COc1ccc(S(=O)(=O)N2C(=O)[C@@](c3ccccc3OC)(N3C[C@H](O)C[C@H]3C(=O)N(C)C)c3cc(Cl)ccc32)c(OC)c1,76.8 µM (active),
C[Si]1(C)O[Si](C)(C)O[Si](C)(C)O[Si](C)(C)O1,,inactive
CCCCCCOCCO,,inactive
C=CCc1ccc(O)c(OC)c1,,inactive
O=[N+]([O-])C(CO)(CO)CO,,inactive
CC(C)(C)c1cc(O)c(C(C)(C)C)cc1O,30.9 µM (active),
CCCCCCC(=O)OCC,,inactive
